The results in this text go back to PubChem BioAssay.

Several values for one entry are separate records, joined by “and”; a condition that tells them apart may be missing. Equal entries are not always repeated. Values without a mark were called inactive. Activity calls are given as the source filed them.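 The calls were made as follows: active = inhibition above 54%, about 3 SD of non-fluorescent compounds; inactive = the rest.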

For this assay, the target named is AP-2 complex subunit beta (Homo sapiens) (UniProt P63010). Briefly: inhibitors of arrestin peptide binding to AP2, pilot screen, biochemical, validation set, GST-AP2 beads, flow cytometry (AID 504541).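 Also: AP2 carries R879A mutation and is captured from E. coli lysate; bead-bound FITC arrestin peptide fluorescence measuring arrestin peptide binding to AP2; 0% = DMSO wells and 100% = excess unlabeled arrestin peptide control.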 Conditions: FITC arrestin peptide, at 10 µM, hits give high values, AP2 beta2 appendage fragment, R879A mutant.
Chain of AP-2 complex subunit beta (Homo sapiens) (P63010 whole entry, looked up, the tested form may be a part, one chain of several): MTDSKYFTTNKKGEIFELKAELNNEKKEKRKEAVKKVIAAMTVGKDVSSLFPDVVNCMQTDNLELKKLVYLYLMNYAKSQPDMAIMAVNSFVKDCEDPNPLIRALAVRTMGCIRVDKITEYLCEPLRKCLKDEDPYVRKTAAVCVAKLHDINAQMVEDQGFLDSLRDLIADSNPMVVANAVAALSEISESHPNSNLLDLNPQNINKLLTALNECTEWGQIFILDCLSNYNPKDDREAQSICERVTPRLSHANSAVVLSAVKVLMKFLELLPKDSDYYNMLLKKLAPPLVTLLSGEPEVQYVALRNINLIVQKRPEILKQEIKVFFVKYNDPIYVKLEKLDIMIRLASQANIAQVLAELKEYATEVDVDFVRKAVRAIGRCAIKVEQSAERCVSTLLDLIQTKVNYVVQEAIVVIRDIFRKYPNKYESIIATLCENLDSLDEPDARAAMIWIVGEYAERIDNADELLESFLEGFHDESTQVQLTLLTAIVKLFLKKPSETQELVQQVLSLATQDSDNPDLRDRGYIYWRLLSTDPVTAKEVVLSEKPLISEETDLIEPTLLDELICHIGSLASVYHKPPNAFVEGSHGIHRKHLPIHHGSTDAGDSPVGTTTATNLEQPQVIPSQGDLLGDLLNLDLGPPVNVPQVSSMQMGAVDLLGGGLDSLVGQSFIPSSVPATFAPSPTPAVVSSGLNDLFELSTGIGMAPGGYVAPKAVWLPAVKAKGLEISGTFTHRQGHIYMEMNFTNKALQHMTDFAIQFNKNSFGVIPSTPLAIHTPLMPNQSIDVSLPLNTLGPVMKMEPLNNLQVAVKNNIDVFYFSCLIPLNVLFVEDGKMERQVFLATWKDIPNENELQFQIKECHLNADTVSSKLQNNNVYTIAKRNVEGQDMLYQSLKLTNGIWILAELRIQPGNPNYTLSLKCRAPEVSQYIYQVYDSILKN
By inhibition is commonly meant the drop in the measured response relative to a control, in per cent. For `Cc1nc(-c2coc3c(CN(C)C)c(O)ccc3c2=O)cs1`, the inhibition was 2.27%.
To `COCCCN1C(=O)C(=O)/C(=C(/O)c2ccc3c(c2)CC(C)O3)C1c1cccnc1` (centres undefined) belongs 1.96%; to `O=C(Nc1ccccc1C(=O)N1CCCCCC1)c1ccccc1Cl`, 26.6%.
As to `Fc1ccc(-c2cc(-c3ccccc3)nc(-n3cccn3)n2)cc1`, the inhibition is 34.7%.
In the case of `NS(=O)(=O)c1cc2c(cc1Cl)NC(C(Cl)Cl)NS2(=O)=O` (centres undefined), the inhibition was -6.64%.
For `CCC(C(=O)Nc1ccc2c(c1)OCCO2)c1ccccc1` (centres undefined) the value was 3.98%.
`c1ccc(CNc2ncnc3nc[nH]c23)cc1`: the inhibition was -1.71%.
For `Cc1cc(/C=N/O)c(C)n1-c1ccc(Br)cc1` the value was -0.76%; for `COc1ccc(/C=C/C(=O)c2cc3cccc(OC)c3oc2=O)cc1`, 4.15%.
For `Cc1ccc(C2=NOC(=O)/C2=C\C=C\c2ccccc2)cc1` the value was 13%; for `CCc1ccc(/C=C2\Oc3cc(OC(=O)N4CCOCC4)ccc3C2=O)cc1`, -5.57%.
For `COc1cc(NC(=S)NN2CCN(C)CC2)cc(OC)c1OC`, the inhibition was -10.5%.
For `C[C@]12CCC3C(CC=C4C[C@@H](O)CC[C@@]43C)C1CCC2[C@]1(C)CCC(=O)O1` (some centres undefined) the value was -4.51%.
For `COC(=O)c1cc(OC)c(OC)cc1NC(=O)CN1C(=O)c2ccccc2C1=O` the value was -9.37%.
To `c1ccc(CN(CC2=NCCN2)c2ccccc2)cc1` belongs 0.2% and -12.4%.
Turning to `Cc1oncc1C(=O)Nc1ccc(C(F)(F)F)cc1`, the inhibition was -2.96%.
`Cn1cc(C2N3CC4(C)CN2CC(C)(C3)C4=O)c2ccccc21` (centres undefined): the inhibition was -3.74%.
To `CCCCOc1cc(C(=O)NCCN(CC)CC)c2ccccc2n1` belongs -5.17% and -1.67%.
To `O=C(CSCc1ccccc1)NCCCN1CCOCC1` belongs -9.56%; to `COC(=O)c1ccc(OCCCCN2CC(C)OC(C)C2)cc1` (centres undefined), -5.73%; to `CCOc1ccc(C(=O)NC(C)C2COc3ccccc3O2)cc1` (centres undefined), -0.3%.
To `CSCC[C@H](NC(=O)OC(C)(C)C)C(=O)N1CCC(C(=O)N[C@@H](C)C(=O)O)CC1` belongs -16%; to `O=C(N/C(=C/C=C\c1ccccc1)C(=O)N1CCOCC1)c1ccc(Br)cc1`, 6.94%; to `COc1ccc2[nH]c(=O)c(CN(C(=O)c3ccco3)C(C)C)cc2c1`, -1.83%.
For `COc1cc(-c2cccs2)cc(=O)c2c(C)oc(C)c12`, the inhibition is 54.7% (active).
Take `CCC(=O)O[C@]1(C(=O)CCl)[C@@H](C)C[C@H]2[C@@H]3CCC4=CC(=O)C=C[C@]4(C)[C@@]3(F)[C@@H](O)C[C@@]21C`: the inhibition was 3.88%.
Take `COCCN(CCOC)Cc1c(C)[nH]c2c(C)c(C)ccc2c1=O`: the inhibition was -8.42%.
Take `COc1ccccc1/C=C/C(=O)OCCN1CCOCC1`: the inhibition is 0.96%.
As to `c1ccc(Cn2nnc3cnccc32)cc1`, the inhibition was -12.1%.
To `Nc1cnn(C2OC(CO)C(O)C2O)c(=O)n1` (centres undefined) belongs 1.7%; to `Cc1ccc(C(=O)Nc2ccccc2C(=O)NC(C(=O)O)C(C)C)cc1` (centres undefined), 10.5%.
For `NC(CO)C(=O)NNCc1ccc(O)c(O)c1O` (centres undefined) the value was 62.4% (active); for `CC12CCCCN1CCCc1c2[nH]c2ccccc12` (centres undefined), 3.51%; for `CN(C)CCN(Cc1ccc(Cl)cc1)c1ccccn1`, 54.2% (active).
To `CSc1cccc(NC(=O)/C=C/c2ccccc2)c1` belongs 7.39%; to `Cc1oc2cc(O)cc(O)c2c(=O)c1-c1ccc2c(c1)OCCCO2`, 21%.
Take `CNC(=O)Oc1ccc2c(c1)[C@]1(C)CCN(C)[C@@H]1N2C`: the inhibition was -9.24%.
For the molecule `CCCCNc1ccc(C(=O)OCCN(C)C)cc1`, the inhibition was 5.38%.
Consider `O=C(COc1cc(O)c2c(=O)c3ccccc3oc2c1)OCc1ccccc1`, for which the inhibition was -5.28%.
